# For some assays here: Measured potencies and affinities stand elsewhere.
# Key:
# Design in all cases: scale not given: direction of the effect not stated beside the values
# [1] = biological target: Protein translocase subunit SecA (Escherichia coli (strain K12)) (UniProt P10408); assay: Assay to Identify E. coli SecA ATPase Inhibitors; assay type: functional; settings: 30 µM
# [2] = biological target: T1, Ubiquitin-activating enzyme e1, putative (Leishmania donovani (strain BPK282A1)) (UniProt E9BSI1); assay: Leishmania donovani Ubiquitin Activating Enzyme (LdE1); assay type: functional; settings: 30 µM
# T1 sequence (whole entry): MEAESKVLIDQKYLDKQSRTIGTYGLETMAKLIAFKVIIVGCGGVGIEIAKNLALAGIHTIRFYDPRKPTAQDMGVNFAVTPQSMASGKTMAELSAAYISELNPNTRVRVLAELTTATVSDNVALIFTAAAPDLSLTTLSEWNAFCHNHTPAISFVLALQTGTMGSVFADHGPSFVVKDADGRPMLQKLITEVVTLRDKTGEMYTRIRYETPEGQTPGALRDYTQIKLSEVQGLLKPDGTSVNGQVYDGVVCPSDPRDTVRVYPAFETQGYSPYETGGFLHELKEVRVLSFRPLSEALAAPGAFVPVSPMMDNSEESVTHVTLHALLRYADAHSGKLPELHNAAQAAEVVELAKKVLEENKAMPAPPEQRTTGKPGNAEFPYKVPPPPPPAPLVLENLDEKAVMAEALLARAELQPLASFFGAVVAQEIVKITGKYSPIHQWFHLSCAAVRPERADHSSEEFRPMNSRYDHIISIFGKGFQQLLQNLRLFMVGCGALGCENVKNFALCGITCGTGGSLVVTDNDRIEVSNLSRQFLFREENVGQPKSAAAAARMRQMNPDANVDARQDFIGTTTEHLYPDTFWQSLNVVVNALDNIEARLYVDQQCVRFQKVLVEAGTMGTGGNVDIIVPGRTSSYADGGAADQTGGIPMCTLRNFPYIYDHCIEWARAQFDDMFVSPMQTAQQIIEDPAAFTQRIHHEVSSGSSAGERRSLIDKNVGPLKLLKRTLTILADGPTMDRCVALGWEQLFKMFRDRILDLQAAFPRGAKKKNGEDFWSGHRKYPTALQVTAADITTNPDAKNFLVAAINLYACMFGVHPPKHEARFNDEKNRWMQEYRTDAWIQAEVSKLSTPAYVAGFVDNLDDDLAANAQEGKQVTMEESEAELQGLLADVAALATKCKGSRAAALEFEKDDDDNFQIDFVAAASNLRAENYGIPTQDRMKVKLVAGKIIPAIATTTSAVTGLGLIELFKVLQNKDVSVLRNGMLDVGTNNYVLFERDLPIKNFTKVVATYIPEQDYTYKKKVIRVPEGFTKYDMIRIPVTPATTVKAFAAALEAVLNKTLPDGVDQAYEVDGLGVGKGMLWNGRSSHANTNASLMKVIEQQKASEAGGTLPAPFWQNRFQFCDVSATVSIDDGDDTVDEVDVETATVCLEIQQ
# [3] = biological target: AMP-activated protein kinase, AMPK (Homo sapiens) (UniProt P54646+O43741+P54619+Q9UGJ0+Q9Y478+Q13131+Q9UGI9); assay: AMP-dependent Kinase enzyme assay. An in vitro enzyme assay that detects ADP turnover that is directly proportional to AMPK activity. This uses naive AMPK that is activated during the assay with MK-8722; assay type: functional; settings: 30 µM
# [4] = biological target: Sialic acid-binding Ig-like lectin 9 (Homo sapiens) (UniProt Q9Y336); assay: Hs-Siglec9 ALPHAscreen SOP 20170721; settings: 10 µM
# Sialic acid-binding Ig-like lectin 9 (Homo sapiens), sequence (Q9Y336 whole entry): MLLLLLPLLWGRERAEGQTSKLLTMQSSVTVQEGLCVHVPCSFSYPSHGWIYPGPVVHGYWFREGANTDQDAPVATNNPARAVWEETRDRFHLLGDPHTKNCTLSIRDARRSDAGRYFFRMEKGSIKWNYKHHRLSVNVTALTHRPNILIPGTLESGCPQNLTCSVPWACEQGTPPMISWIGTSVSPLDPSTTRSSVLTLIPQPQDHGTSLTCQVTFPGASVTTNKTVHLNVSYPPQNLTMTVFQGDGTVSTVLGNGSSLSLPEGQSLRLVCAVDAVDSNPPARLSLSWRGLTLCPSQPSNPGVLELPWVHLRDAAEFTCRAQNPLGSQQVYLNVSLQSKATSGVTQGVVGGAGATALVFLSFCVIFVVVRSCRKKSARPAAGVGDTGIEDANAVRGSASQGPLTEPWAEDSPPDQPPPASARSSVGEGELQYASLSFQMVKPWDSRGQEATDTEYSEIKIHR
# Trypanosoma cruzi = assay: Trypanosoma cruzi phosphomannomutase and mannose-1-phosphate guanylyltransferase assay; assay type: functional; settings: 10 µM
# [5] = biological target: T2, Arginase-2, mitochondrial (Homo sapiens) (UniProt P78540); assay: in vitro enzyme assay to detect the production of urea directly proportional to the activity of Arginase II; assay type: functional; settings: 33.3 µM; also: in the data most compounds retested in dose-response had high values
# T2 sequence (whole entry): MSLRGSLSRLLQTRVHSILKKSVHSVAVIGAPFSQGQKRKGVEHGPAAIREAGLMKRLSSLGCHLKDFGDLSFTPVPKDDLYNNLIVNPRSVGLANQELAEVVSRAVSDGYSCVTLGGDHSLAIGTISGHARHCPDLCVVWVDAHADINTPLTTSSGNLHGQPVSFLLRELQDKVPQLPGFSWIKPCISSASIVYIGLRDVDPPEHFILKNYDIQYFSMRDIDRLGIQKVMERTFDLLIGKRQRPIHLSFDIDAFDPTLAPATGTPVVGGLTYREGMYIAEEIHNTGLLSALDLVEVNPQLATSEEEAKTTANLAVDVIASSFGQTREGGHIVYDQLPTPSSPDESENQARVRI
# [6] = biological target: T3, Proteasome subunit beta (Trypanosoma cruzi) (UniProt O96673); assay: Trypanosoma cruzi proteasome chymotrypsin-like activity (TcProtChymo) assay.; also: in the data most compounds retested in dose-response had high values; assay type: functional; settings: 9.37 µM
# T3 sequence (whole entry): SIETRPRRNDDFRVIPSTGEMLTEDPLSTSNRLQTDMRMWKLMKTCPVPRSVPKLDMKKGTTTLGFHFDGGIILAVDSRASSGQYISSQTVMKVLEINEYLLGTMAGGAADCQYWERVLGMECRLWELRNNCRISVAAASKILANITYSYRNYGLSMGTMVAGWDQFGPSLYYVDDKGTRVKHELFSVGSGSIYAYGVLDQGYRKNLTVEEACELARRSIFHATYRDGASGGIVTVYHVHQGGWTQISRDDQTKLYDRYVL
# Homo sapiens = species on record: Homo sapiens; assay: To identify inhibition of the IFN signalling (Jak-Stat) pathway via expression of an eGFP reporter gene under the control of an IFN-stimulated response element (ISRE) containing MxA promoter.; assay type: functional; settings: 30 µM
# [7] = biological target: T4, Tyrosyl-tRNA synthetase, putative (Trypanosoma cruzi (strain CL Brener)) (UniProt Q4DSP6); assay: Trypanosoma cruzi tyrosyl tRNA synthetase (TcYRS) _High Tyrosine SOP; assay type: functional; settings: 30 µM; also: in the data most compounds retested in dose-response had high values
# T4 sequence (whole entry): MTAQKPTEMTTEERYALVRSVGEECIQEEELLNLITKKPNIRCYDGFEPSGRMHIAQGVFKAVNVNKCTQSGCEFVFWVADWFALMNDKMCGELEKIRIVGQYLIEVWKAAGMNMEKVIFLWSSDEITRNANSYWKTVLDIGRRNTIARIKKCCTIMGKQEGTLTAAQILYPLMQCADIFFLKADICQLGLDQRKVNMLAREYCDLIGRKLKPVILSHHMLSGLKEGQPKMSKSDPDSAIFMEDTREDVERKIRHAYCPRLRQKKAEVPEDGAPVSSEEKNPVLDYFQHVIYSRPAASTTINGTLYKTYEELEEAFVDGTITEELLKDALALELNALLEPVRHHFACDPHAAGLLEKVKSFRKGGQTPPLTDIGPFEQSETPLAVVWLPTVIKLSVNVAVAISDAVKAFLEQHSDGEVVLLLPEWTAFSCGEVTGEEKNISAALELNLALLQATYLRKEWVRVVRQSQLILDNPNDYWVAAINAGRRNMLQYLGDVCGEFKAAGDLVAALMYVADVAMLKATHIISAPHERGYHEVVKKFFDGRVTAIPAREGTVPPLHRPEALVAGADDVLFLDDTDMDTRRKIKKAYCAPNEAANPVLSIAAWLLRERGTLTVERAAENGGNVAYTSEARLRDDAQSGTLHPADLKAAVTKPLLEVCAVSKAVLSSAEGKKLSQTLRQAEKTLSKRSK
# [8] = biological target: T4, Tyrosyl-tRNA synthetase, putative (Trypanosoma cruzi (strain CL Brener)); assay: Trypanosoma cruzi tyrosyl tRNA synthetase (TcYRS) SOP; assay type: functional; settings: 30 µM
# [9] = biological target: Chromo domain-containing protein 1 (Saccharomyces cerevisiae (strain ATCC 204508 / S288c) (Baker's yeast)) (UniProt P32657); assay: ScCHD-1 Enzyme Inhibition Assay; assay type: functional; settings: 30 µM; also: in the data most compounds retested in dose-response had high values
# Chromo domain-containing protein 1 (Saccharomyces cerevisiae (strain ATCC 204508 / S288c) (Baker's yeast)), sequence (P32657 whole entry, the tested form may be a part): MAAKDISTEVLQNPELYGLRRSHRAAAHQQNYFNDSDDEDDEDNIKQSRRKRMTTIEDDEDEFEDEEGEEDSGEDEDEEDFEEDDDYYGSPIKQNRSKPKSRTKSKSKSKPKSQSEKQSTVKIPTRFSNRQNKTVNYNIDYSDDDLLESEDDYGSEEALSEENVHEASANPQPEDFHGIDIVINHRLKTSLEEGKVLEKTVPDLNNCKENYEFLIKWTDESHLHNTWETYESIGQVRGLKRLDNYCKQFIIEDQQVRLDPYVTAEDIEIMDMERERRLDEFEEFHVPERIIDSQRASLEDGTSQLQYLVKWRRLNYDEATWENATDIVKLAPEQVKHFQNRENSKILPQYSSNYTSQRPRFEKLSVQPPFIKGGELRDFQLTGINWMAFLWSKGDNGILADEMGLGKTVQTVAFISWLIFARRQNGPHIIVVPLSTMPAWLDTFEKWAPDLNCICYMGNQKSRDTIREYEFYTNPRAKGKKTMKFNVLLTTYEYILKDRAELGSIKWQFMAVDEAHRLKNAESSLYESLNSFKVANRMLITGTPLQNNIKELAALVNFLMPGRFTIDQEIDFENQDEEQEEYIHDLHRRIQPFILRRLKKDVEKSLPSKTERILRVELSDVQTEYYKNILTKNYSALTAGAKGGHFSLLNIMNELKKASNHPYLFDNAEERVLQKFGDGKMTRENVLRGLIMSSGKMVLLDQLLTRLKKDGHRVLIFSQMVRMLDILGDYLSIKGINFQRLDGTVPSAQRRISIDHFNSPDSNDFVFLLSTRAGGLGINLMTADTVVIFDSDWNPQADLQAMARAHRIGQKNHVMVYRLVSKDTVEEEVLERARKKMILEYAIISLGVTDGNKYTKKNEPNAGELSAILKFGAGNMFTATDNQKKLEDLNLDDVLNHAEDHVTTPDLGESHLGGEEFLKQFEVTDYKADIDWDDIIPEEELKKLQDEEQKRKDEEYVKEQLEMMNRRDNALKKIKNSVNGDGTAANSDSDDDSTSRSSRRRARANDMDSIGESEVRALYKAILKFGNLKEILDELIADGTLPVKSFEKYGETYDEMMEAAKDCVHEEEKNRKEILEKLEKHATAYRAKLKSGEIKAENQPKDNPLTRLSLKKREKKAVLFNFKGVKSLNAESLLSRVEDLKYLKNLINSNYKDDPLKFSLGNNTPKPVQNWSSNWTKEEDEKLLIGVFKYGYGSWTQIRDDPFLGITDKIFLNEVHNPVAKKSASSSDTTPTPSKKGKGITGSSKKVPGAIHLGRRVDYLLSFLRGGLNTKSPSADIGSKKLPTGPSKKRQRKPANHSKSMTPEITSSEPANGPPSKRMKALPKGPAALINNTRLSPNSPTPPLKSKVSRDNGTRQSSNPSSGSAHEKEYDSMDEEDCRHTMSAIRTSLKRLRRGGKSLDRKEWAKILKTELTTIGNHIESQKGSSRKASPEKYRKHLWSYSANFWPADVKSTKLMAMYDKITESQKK
# Protein translocase subunit SecA (Escherichia coli (strain K12)), sequence (P10408 whole entry): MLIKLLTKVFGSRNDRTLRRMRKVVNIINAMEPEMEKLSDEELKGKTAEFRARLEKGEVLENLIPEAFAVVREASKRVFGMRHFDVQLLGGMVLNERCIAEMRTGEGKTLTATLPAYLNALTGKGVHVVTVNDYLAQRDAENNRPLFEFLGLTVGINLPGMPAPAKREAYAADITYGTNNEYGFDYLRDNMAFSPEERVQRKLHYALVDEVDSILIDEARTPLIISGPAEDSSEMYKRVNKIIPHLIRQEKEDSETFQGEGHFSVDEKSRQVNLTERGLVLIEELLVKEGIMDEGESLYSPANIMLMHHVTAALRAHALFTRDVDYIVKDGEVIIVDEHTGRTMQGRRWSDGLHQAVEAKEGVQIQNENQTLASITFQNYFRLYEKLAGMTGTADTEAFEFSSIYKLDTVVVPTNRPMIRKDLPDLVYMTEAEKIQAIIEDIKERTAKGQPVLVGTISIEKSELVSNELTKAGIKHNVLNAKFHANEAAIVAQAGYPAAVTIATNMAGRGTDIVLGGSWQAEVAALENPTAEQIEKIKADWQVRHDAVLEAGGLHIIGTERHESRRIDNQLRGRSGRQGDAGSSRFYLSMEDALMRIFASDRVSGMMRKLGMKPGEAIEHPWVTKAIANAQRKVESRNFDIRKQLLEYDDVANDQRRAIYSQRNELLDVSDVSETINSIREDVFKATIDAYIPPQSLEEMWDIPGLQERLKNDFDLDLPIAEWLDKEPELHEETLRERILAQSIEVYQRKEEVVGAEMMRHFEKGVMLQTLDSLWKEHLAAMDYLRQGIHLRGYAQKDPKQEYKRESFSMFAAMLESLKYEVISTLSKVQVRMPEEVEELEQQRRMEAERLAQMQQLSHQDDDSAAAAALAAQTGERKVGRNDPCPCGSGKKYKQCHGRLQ
Structure (SMILES),Percent Effect [1],Percent Effect [2],Percent Effect [3],Percent Effect [4],Percent Effect (Trypanosoma cruzi),Percent Effect [5],Percent Effect [6],Percent Effect (Homo sapiens),Percent Effect [7],Percent Effect [8],Percent Effect [9]
COc1cc(CCC(=O)NC2CC2)ccc1OCC(F)(F)F,-2.29%,18.4%,-5.56%,-6.41%,-10.4%,2.52%,3.47%,3.66%,4.43%,16.1%,-1.66%
Cn1ccnc1CN1CCN(CC(O)c2ccco2)CC1 (stereo unspecified),-7.57%,18.2%,-3.75%,-8.89%,-1.86%,-0.632%,17.4%,16.1%,6.67%,7.06%,-4.92%
CC(C)C(=O)N1CCN(C(=O)CCc2nnc(-c3ccccc3)o2)CC1,-1.03%,5.06%,-0.0997%,0.624%,-4.06%,4.94%,0.901%,16.1%,3.45%,8.86%,-7.27%
CC(C)Oc1ccccc1CNC(=O)N1CCC(n2cncn2)CC1,-9.7%,11.4%,-5.06%,-3.04%,3.79%,-2.37%,17.3%,7.86%,5.21%,12.7%,-29.4%
CCOCC(=O)N1CCC(Oc2ccc(C(F)(F)F)cn2)CC1,0.852%,5.2%,2.97%,4.76%,-5.42%,13.6%,15.1%,12.1%,0%,3.85%,-4.83%
CCOc1ccc(Cl)c(C(=O)N2CCN(CCO)CC2)n1,-5.67%,10.4%,-0.195%,9%,-3%,0.356%,4.05%,5.42%,4.85%,9.76%,-4.45%
Cc1ccc(CC2CCCN2CC(=O)NCc2cccnc2)cc1 (stereo unspecified),-4.01%,2.63%,5.21%,3.98%,1.66%,-5.92%,14.1%,-8.66%,4.25%,13%,-4.98%
O=C(O)c1cc2c(nc1O)CC(c1cccs1)CC2=O (stereo unspecified),-5.09%,17.3%,-2.58%,-0.782%,-5.5%,-2.64%,15.9%,-5.05%,2.12%,-20.5%,-9.66%
COc1cc(C)nc(N2CCN(C(=O)CCn3cc(C)cn3)CC2)n1,-1.32%,10.1%,1.67%,2.37%,-6.52%,4.94%,-6.47%,11%,-6.4%,11.4%,-2.89%
CC(C)c1noc(CCC(=O)NC(C)c2nnc3n2CCCCC3)n1 (stereo unspecified),-2.21%,-2.7%,-3.53%,-8.65%,-1.47%,-2.23%,2.83%,-7.58%,-9.68%,1.24%,80%
CC1CN(CC(=O)Nc2nncs2)CCN1Cc1nccn1C (stereo unspecified),-6.24%,8.11%,-5.38%,-3.66%,-2.69%,0.924%,4.67%,12%,4.95%,6.1%,8.11%
COc1cccc(OCCNCc2c(C)nn(C)c2N(C)C)c1,-5.35%,5.26%,-9.94%,10.1%,1.5%,1.92%,7.69%,-12%,4.41%,19.5%,-8.18%
CC(C)(C)c1ncc2c(n1)CN(C(=O)c1ccncc1)C2,-2.88%,5.48%,-0.32%,6.45%,-3.57%,-3.19%,17.7%,-6.92%,9.38%,16.1%,-0.422%
O=C(c1ccco1)N1C[C@@H]2OCCN(CCN3CCCC3)[C@@H]2C1,-2.67%,5.41%,5.74%,-2.98%,-1.07%,1.59%,16.1%,-16.1%,2.16%,5.13%,4.02%
CS(=O)(=O)c1ccc(CNC2CCCN(c3cccnn3)C2)cc1 (stereo unspecified),-2.48%,18.2%,4.4%,-0.526%,0.686%,6.53%,12.5%,9.14%,8.57%,21.2%,-19%
COc1ccc(CN2CCCC(Cn3nc(C)nc3C)C2)cc1F (stereo unspecified),-2.67%,-3.8%,7.97%,-1.91%,5.64%,-1.94%,0%,5.94%,-2.08%,2.53%,4.68%
